Screening data deposited in PubChem by National Center for Advancing Translational Sciences (NCATS).
Hits are enriched below; roughly 5.9% of the tested compounds scored in any of these assays.
TGFb SMAD3 inh: qHTS for Inhibitors of TGF-b; AID 588855, 2011; Potency, µM (highest dose often 46.1 µM), inactives show at the top dose activity, negative = inhibition, usual class: inhibitors; HepG2 CAGA-GFP TGF-b/SMAD3 reporter, GFP fluorescence, 18 h; TGF-beta stimulated, 500 pg/mL final; 1.2% of 410,000 active; further: on the % scale 0 is the no-effect control and ±100 the full control effect; nearly all actives have a fitted effect of over 65% in size
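HEPG2 CAGA-GFP, 1000 cells/well; 2 h settle, 37 C; cpd via pin tool; TGF-b 500 pg/mL final; 18 h, 37 C; GFP imaging ex488/em500-530; %Activity normalised to -TGF-b and +DMSO controls; CRC fit, curve class.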
HepG2 tox: qHTS for Inhibitors of TGF-b: Cytotox Counterscreen; HepG2 CAGA-GFP viability, ATP luminescence, 18 h; Potency, µM (top dose mostly 46.1 µM), for inactives: top-dose activity change, negative = cytotoxicity, hits mostly cytotoxic; 0.76% of 410,000 active
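HepG2 CAGA-GFP cells (1000/well, DMEM with 1% FBS) received compound, then TGF-beta at 500 pg/mL final, and were incubated 18 hours at 37 degrees C. Viability was read by CellTiter-Glo luminescence. Media-only wells were set as complete cell-killing and DMSO as no toxicity.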
KB-V1 MDR tox: qHTS assay for MDR1-selective chemotherapeutics: Primary screen using the drug-selected MDR subline cells KB-V1. AID 1347076, 2019. KB-V1 MDR cells viability, CellTiter-Glo, 72 h. Potency, µM (series often up to 46.1 µM), actives largely listed as cytotoxic. 3.4% of 400,000 active; further: on the % scale 0 is the no-effect control and ±100 the full control effect; nearly all actives have a fitted effect of over 60% in size
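Luminescent ATP read-out (CellTiter-Glo, 10 min) measures survival of drug-selected KB-V1 MDR cells after 72 h, 37 degrees C compound exposure. Medium: phenol-red-free DMEM, 10% FBS. Values from fitted concentration-response curves.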
ATXN2 expr inh: Primary qHTS for Inhibitors of ATXN expression; HEK-293 ATXN2-luciferase reporter, luminescence, 24 h; 0.72% of 360,000 active; Potency, µM (titrated, usually from 57 µM), for the others: top-dose activity change, negative = inhibition, hits mostly inhibitors; further: on the % scale 0 is the no-effect control and ±100 the full control effect; nearly all actives have a fitted effect of over 55% in size
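ATXN2-luciferase reporter cells (luciferase flanked by upstream and downstream ATXN2 gene portions) were treated 24 h at 37 °C with compounds at up to 57 uM. SteadyGlo luminescence gave expression; GF-AFC fluorescence gave viability.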
S2 tox: Viability Counterscreen for Primary qHTS for Inhibitors of ATXN expression; S2 cells (HEK-293 line with an ATXN2-luciferase reporter) viability, CellTiter-Fluor protease fluorescence, 24 h; Potency, µM (highest dose often 56.7 µM), hits mostly cytotoxic; 0.49% of 400,000 active; AID 651635, 2014; further: nearly all actives have a fitted effect of over 40% in size
KB-3-1 tox: qHTS assay for MDR1-selective chemotherapeutics: Primary screen using the parental adenocarcinoma cell KB-3-1. KB-3-1 viability, CellTiter-Glo ATP luminescence, 72 h. Potency, µM (series often up to 46.1 µM), actives largely listed as cytotoxic. 1.4% of 400,000 active; further: on the % scale 0 is the no-effect control and ±100 the full control effect; nearly all actives have a fitted effect of over 60% in size
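Using CellTiter-Glo luminescence, growth of non-resistant KB-3-1 adenocarcinoma cells is assessed 72 h after pin-tool compound addition at 37 °C. Normalized responses across the concentration series yield fitted curves.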
* hit, by the source's call; i = inactive; ? = inconclusive; / = no result shown; [ ] = dose if it differs, or a comment. The call rests on the fitted dose curve; in most records, active means well fitted curve in the direction sought with a large enough effect; inconclusive means small, poorly fitted or top-dose-only effect, or another doubt; inactive means no such curve, though single readings can be large; an effect the other way counts as inactive or inconclusive. Potency means the concentration at half of the fitted maximal effect.

SMILES	TGFb SMAD3 inh	HepG2 tox	KB-V1 MDR tox	ATXN2 expr inh	S2 tox	KB-3-1 tox
CC(OC(=O)c1ccccc1NS(=O)(=O)c1cccc(N)c1)C(=O)N(C)Cc1ccccc1 (stereo not given)	-2%	6%	3.7µM*	-1%	?	?
O=C1Nc2cc(C(=O)NCCCN3CCCC3)ccc2S/C1=C\c1ccccc1	?	16µM*	i	/	?	i
CCCCC(O)(CCCC)C(=O)NN(C(=O)OC)c1ccccc1	-2%	-11%	i	-22%	i	i
COc1ccc(C(=O)CSc2nc3cc(C(=O)NC4CCCC4)ccc3c(=O)n2CC2CCCO2)cc1 (stereo not given)	-11%	-5%	i	9%	i	i
CC(C)[C@H](C(=O)Nc1ccc(C(=O)NO)cc1)c1ccccc1	/	/	/	76%	/	/
Cc1cc(CC(C)CC(C)(C)C)n(O)c(=O)c1 (stereo not given)	5.6µM*	-12%	i	/	/	i
CC1C=CCC2C(=O)N(c3cccc(C(=O)N4CCN(c5ccc(F)cc5)CC4)c3)C(=O)C12 (stereo not given)	-7%	-2%	18µM*	2%	i	i
CC(C)=CCC/C(C)=C/CNC(=O)C[C@H]1C[C@H](C(=O)N2CCCCC2)[C@@]2(C)c3[nH]c4cc(-c5ccco5)ccc4c3CCN2C1=O	?	-21%	?	?	?	?
NC(=O)COC(=O)c1ccc(Cl)c(S(=O)(=O)N(Cc2ccccc2)c2ccc(Cl)cc2)c1	16µM*	1%	i	8%[11.3 µM]	i	i
CN(C)c1ccc(/C=C/c2ccc3ncccc3c2)cc1	-12%	-14%	i	/	/	i
CCC1CCCCN1C(=O)CSc1nc2c([nH]c3ccccc32)c(=O)n1C (stereo not given)	7%	-14%	23µM*	-9%	?	i
COc1ccc(NC(=O)Nc2nccs2)cc1	8%	-25%	7.3µM*	22%	i	?
COc1cc(OC)cc(C(=O)NCc2ccc3c(c2)CCN3C(=O)c2ccccc2)c1	10µM*	-16%	/	/	/	/
COc1ccccc1N(C(=O)CCl)c1cn(C(C)=O)c2ccccc12	11µM*	11µM*	15µM*	/	6.3µM*	?
O=C(Nc1nnc(-c2cccs2)o1)c1cccc(C(F)(F)F)c1	?	-18%	i	16µM*	?	i
c1ccc(-c2nc(N3CCCCCC3)nc(-n3ccnc3)n2)cc1	4%	-16%	?	-33%	i	?
COc1ccc(NS(=O)(=O)c2cc(NC(=O)c3ccc(Cl)cc3)ccc2N2CCOCC2)cc1	6%	6%	5.8µM*	-16%	?	?
C[n+]1cn(CC(O)COCc2ccccc2)c2ccccc21 (stereo not given)	-5%	-8%	i	2%	i	i
O=C(CCNS(=O)(=O)c1ccc2c(c1)CCN2C(=O)C1CC1)Nc1ccc(OC(F)(F)F)cc1	-5%	-6%	?	-1%	i	i
CCCCNS(=O)(=O)c1ccc(NC(=O)c2c(-c3ccccc3Cl)noc2C)cc1	?	-29%	21µM*	4%	i	i
C=CCn1c(SC(C)C#N)nc2ccccc2c1=O (stereo not given)	19%	7%	i	/	/	i
COc1ccc(C(=O)Nc2ccc(S(=O)(=O)N3CCOCC3)cc2)cc1	?	8%	i	-6%	i	i
O=C1CN(C(=O)CSc2nnnn2-c2ccc(Cl)cc2)c2ccccc2N1	-4%	0%	16µM*	-2%	i	i
CS(=O)(=O)N1CCN(c2ccccc2NC(=O)c2cc(Br)ccc2Cl)CC1	-6%	-13%	i	-14%	i	?
O=C(c1ccc(Br)cc1)c1cc([N+](=O)[O-])ccc1N1CCCCC1	0%	-26%	?	-24%	?	1µM*
Cc1ccc(-c2nc(N3CCOCC3)sc2C(=O)N2CCOCC2)cc1	-4%	-4%	i	19%	i	i
COc1cccc(C(=O)Nc2nnc(Cc3ccc(OC)c(OC)c3)s2)c1	-4%	-38%	i	-2%	i	i
